Data on one sequence can be found in article PMC7862700, “An all-to-all approach to the identification of sequence-specific readers for epigenetic DNA modifications on cytosine”.

Common to all, as to test: DAPPL (digital affinity profiling via proximity ligation, sequencing); 10 mM Tris-HCl pH 7.5, 50 mM NaCl, 1 mM DTT, 4% glycerol, room temperature, 30 min; GST-TFs on glutathione beads, 16-mer random dsDNA library, 0.1% formaldehyde crosslink after washing; high values mean tight binding
The target of one test is T1, FEV (Homo sapiens, UniProt Q99581 1-238).
T1 sequence: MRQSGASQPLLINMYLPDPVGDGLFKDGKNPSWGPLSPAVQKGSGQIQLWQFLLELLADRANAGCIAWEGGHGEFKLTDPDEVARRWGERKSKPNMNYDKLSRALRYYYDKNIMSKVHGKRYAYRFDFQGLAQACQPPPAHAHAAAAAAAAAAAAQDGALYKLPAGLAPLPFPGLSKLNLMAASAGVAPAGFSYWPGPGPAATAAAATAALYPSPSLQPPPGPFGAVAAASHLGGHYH
Particulars: protein: recombinant; tags: N-terminal GST; dsDNA, one strand shown. In short, it runs like this:
(§1)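 Each value of binding signal is a hexamer's read frequency for a factor divided by the same hexamer's frequency in the tag-only sample. Barcoded, bead-captured GST fusions of human transcription factors made in yeast were pooled with that sample and incubated with 200 nmole of a random double-stranded 16-mer DNA library in Tris/NaCl/DTT/glycerol buffer at room temperature for 30 min. Washing, 0.1% formaldehyde crosslinking, proximity ligation, PCR and Illumina NextSeq500 sequencing followed.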

For the next test, the target named is ETV5 (Homo sapiens, UniProt P41161 1-510). The conditions noted are these: protein: recombinant; tags: N-terminal GST; dsDNA, one strand shown. The method, boiled down:
as §1

The next test has as its target HSF1 (Homo sapiens, UniProt Q00613 1-529). Particulars: protein: recombinant; tags: N-terminal GST; chain copies: 3; dsDNA, one strand shown. In short, it runs like this:
as §1

Another test concerns the target T2, SPIC (Homo sapiens, UniProt Q8N5J4 1-248).
T2 sequence: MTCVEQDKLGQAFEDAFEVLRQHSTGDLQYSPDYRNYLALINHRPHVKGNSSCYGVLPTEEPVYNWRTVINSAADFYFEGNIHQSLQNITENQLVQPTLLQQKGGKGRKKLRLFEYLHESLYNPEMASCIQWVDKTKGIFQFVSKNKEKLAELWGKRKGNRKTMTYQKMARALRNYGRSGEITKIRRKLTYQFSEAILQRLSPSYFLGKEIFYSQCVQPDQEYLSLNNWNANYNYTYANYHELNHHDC
The conditions noted are these: protein: recombinant; tags: N-terminal GST; dsDNA, one strand shown. The method, boiled down: as §1

For the next test, the target named is ELF4 (Homo sapiens, UniProt Q99607 1-663). Particulars: protein: recombinant; tags: N-terminal GST; dsDNA, one strand shown. In short, it runs like this: as §1
Sequence of ELF4 (Q99607 whole entry): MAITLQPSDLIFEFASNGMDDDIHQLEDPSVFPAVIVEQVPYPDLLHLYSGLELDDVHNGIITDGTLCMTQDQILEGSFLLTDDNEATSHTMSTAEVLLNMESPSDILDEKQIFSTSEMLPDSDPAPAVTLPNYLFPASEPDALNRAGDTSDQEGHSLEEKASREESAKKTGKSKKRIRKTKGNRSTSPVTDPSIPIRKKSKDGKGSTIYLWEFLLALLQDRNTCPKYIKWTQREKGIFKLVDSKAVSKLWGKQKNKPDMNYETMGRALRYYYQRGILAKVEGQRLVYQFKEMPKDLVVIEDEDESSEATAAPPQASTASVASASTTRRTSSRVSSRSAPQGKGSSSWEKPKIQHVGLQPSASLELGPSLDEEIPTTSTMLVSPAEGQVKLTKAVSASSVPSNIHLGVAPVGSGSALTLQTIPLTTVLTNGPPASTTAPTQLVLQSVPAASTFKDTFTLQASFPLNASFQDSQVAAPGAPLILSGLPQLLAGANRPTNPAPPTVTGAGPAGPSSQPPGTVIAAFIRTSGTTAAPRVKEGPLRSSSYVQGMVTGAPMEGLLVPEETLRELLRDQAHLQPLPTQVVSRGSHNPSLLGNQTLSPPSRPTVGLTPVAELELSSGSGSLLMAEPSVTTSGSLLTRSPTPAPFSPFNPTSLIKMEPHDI
Another test deals with T3, ELK4 (Homo sapiens, UniProt P28324-2 1-405).
T3 sequence: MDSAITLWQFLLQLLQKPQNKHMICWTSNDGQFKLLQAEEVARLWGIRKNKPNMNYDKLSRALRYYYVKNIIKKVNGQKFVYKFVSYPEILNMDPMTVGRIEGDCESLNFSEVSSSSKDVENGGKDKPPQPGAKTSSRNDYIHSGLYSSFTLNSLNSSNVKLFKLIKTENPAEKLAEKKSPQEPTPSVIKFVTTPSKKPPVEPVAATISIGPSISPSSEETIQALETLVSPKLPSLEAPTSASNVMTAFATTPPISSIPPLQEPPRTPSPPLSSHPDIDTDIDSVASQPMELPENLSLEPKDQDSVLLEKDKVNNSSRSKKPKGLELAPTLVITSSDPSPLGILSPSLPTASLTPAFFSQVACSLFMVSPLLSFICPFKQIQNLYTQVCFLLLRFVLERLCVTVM
The conditions noted are these: protein: recombinant; tags: N-terminal GST; dsDNA, one strand shown. The method, boiled down:
as §1

Another test has as its target T4, ETV2 (Homo sapiens, UniProt O00321 1-342).
T4 sequence: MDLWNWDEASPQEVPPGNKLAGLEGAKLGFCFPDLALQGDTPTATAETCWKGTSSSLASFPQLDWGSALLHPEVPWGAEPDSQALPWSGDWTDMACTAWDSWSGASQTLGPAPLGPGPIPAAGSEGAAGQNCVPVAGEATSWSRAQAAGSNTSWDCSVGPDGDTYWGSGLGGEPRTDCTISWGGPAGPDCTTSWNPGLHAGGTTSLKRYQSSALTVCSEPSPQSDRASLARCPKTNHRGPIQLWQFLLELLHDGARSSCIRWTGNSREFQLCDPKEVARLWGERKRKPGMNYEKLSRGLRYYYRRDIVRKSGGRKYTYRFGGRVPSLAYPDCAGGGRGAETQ
The conditions noted are these: protein: recombinant; tags: N-terminal GST; dsDNA, one strand shown. The method, boiled down:
as §1

For a further test, the target named is T5, ELF3 (Homo sapiens, UniProt P78545 1-371).
T5 sequence: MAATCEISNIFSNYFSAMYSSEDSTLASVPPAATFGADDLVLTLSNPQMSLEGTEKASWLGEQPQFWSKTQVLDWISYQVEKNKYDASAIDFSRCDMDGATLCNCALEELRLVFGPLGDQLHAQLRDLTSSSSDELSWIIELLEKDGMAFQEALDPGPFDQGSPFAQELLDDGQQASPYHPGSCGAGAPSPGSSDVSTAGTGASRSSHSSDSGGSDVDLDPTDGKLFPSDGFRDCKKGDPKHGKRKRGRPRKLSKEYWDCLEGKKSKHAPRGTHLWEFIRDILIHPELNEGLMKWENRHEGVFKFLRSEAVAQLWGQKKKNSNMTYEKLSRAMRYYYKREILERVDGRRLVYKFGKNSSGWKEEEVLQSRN
The conditions noted are these: protein: recombinant; tags: N-terminal GST; dsDNA, one strand shown. In short, it runs like this: as §1

For a further test, the target named is CRX (Homo sapiens, UniProt O43186 1-299). Particulars: protein: recombinant; tags: N-terminal GST; dsDNA, one strand shown. In short, it runs like this: as §1
Sequence of CRX (O43186 whole entry): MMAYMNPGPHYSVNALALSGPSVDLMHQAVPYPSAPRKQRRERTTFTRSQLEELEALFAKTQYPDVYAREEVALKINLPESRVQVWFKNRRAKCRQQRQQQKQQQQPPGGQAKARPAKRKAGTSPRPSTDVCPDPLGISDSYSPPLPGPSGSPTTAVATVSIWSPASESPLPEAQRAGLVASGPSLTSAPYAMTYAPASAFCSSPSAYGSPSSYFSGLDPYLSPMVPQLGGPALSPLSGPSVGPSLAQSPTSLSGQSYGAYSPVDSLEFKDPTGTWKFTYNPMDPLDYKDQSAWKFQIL
A further test deals with ETV1 (Homo sapiens, UniProt P50549 1-477). The conditions noted are these: protein: recombinant; tags: N-terminal GST; dsDNA, one strand shown. The method, boiled down: as §1
Sequence of ETV1 (P50549 whole entry): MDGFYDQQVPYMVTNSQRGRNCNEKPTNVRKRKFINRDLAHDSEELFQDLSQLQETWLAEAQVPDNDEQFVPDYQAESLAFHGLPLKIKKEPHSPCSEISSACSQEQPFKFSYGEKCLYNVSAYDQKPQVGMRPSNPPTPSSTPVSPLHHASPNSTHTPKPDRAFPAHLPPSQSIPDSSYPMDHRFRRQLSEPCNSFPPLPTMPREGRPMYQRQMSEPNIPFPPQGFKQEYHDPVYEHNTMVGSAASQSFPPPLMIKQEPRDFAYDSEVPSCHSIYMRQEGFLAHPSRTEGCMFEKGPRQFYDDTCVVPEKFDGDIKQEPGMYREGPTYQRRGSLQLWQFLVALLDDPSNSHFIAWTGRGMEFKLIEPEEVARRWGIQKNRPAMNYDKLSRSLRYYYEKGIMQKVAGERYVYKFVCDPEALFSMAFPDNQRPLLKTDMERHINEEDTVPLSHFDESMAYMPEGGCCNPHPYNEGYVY
A further test concerns the target T6, ERF (Homo sapiens, UniProt P50548 1-548).
T6 sequence: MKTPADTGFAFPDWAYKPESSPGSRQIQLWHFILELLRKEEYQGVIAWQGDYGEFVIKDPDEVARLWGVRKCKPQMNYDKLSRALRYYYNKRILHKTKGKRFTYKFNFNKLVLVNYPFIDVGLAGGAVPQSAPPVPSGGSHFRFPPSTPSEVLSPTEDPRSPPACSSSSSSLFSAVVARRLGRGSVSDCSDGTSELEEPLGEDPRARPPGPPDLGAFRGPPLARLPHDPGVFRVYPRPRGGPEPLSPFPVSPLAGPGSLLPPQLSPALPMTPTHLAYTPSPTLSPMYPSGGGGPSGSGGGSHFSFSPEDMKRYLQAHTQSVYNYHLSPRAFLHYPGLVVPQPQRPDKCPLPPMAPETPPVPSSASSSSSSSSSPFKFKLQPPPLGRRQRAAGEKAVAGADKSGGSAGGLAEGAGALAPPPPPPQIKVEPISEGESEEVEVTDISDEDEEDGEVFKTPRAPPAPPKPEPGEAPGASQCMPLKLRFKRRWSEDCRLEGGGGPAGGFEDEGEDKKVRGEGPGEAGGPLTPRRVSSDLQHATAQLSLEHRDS
The conditions noted are these: protein: recombinant; tags: N-terminal GST; dsDNA, one strand shown. In short, it runs like this:
as §1

The target of another test is T7, ETV3L (Homo sapiens, UniProt Q6ZN32 1-361).
T7 sequence: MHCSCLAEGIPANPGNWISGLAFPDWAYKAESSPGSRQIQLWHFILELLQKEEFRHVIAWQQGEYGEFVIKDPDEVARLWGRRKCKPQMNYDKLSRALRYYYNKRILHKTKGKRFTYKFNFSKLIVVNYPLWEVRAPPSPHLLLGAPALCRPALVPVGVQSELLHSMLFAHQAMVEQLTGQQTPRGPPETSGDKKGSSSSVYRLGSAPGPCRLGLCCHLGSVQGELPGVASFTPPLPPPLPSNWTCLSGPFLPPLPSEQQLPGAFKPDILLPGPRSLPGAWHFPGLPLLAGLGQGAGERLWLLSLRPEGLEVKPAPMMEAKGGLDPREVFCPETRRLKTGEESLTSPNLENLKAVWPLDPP
The conditions noted are these: protein: recombinant; tags: N-terminal GST; dsDNA, one strand shown. In short, it runs like this: as §1

Another test deals with T8, ETS2 (Homo sapiens, UniProt P15036 1-469).
T8 sequence: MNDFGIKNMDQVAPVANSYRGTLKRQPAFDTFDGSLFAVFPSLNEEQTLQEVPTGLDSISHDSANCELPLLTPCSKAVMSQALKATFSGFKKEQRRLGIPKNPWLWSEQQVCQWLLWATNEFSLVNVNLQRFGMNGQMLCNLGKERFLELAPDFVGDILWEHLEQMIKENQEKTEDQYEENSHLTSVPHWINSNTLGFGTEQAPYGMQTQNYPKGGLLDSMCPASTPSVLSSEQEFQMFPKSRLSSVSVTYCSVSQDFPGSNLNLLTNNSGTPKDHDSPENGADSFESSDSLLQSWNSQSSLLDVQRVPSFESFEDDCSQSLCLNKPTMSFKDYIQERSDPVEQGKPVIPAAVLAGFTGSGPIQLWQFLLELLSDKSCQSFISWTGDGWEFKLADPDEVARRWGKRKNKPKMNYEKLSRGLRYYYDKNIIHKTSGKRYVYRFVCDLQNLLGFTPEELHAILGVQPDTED
Particulars: protein: recombinant; tags: N-terminal GST; dsDNA, one strand shown. In short, it runs like this: as §1

For the next test, the target named is T9, SPDEF (Homo sapiens, UniProt O95238 1-335).
T9 sequence: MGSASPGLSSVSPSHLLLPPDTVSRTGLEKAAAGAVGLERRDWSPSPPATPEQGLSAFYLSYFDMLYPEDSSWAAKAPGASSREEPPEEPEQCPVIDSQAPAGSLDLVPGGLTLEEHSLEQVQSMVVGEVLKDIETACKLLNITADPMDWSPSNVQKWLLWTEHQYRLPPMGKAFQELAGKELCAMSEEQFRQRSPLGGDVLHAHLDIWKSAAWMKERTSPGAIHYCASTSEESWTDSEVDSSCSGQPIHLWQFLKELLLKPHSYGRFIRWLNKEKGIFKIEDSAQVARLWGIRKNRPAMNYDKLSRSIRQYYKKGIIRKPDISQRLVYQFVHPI
The conditions noted are these: protein: recombinant; tags: N-terminal GST; dsDNA, one strand shown. The method, boiled down:
as §1

In another test the target is T10, ETV7 (Homo sapiens, UniProt Q9Y603 1-341).
T10 sequence: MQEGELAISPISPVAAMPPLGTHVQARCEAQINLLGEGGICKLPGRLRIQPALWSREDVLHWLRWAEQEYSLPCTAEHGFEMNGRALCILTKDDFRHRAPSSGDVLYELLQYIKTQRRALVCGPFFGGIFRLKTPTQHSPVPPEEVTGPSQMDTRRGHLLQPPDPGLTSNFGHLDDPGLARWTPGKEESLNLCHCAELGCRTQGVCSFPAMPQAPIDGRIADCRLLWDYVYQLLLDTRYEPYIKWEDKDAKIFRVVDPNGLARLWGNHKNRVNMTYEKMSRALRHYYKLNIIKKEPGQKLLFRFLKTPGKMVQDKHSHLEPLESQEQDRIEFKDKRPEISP
The conditions noted are these: protein: recombinant; tags: N-terminal GST; dsDNA, one strand shown. The method, boiled down:
as §1

In the next test the target is T11, ELF5 (Homo sapiens, UniProt Q9UKW6-2 1-255).
T11 sequence: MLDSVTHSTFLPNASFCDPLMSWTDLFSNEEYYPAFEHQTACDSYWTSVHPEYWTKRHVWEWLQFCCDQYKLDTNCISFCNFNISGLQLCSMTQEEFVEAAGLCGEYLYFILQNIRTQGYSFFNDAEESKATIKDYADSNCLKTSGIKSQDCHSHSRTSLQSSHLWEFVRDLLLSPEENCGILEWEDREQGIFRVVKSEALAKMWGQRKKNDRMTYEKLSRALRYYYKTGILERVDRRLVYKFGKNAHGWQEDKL
The conditions noted are these: protein: recombinant; tags: N-terminal GST; dsDNA, one strand shown. In short, it runs like this: as §1

The next test concerns the target T12, ETV3 (Homo sapiens, UniProt P41162-2 1-143).
T12 sequence: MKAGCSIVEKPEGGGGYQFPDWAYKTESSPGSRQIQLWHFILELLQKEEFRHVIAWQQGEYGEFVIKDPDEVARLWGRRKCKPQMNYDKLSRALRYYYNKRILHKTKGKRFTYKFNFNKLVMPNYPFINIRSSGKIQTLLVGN
The conditions noted are these: protein: recombinant; tags: N-terminal GST; dsDNA, one strand shown. The method, boiled down:
as §1

For a further test, the target named is ETV6 (Homo sapiens, UniProt P41212 1-452). The conditions noted are these: protein: recombinant; tags: N-terminal GST; dsDNA, one strand shown. The method, boiled down: as §1
Sequence of ETV6 (P41212 whole entry): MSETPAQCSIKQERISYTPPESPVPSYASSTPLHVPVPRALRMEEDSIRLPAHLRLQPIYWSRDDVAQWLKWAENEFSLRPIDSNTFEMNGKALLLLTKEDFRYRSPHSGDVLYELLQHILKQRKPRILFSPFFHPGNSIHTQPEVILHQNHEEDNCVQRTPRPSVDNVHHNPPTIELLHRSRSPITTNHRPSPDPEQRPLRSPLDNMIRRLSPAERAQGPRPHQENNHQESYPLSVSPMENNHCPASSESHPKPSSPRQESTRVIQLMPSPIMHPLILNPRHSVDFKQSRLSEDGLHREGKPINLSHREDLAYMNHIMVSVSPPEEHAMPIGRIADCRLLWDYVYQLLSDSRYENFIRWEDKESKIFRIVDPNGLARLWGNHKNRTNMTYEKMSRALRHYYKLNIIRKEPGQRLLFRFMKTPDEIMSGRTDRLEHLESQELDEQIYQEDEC

Sequence of ETV5 (P41161 whole entry): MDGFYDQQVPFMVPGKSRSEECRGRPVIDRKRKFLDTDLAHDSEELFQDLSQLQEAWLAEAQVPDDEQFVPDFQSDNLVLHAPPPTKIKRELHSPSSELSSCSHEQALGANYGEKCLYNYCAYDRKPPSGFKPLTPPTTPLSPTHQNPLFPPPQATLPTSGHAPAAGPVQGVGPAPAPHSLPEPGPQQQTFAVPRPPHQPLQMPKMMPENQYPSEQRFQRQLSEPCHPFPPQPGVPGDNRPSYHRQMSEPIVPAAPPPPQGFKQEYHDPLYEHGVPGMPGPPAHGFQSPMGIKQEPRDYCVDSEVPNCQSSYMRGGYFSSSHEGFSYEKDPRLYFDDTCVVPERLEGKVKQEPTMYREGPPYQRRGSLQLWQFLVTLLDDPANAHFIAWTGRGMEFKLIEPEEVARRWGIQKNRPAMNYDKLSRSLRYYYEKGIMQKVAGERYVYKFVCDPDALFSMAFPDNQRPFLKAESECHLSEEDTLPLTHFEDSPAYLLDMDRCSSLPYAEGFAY
Sequence of HSF1 (Q00613 whole entry): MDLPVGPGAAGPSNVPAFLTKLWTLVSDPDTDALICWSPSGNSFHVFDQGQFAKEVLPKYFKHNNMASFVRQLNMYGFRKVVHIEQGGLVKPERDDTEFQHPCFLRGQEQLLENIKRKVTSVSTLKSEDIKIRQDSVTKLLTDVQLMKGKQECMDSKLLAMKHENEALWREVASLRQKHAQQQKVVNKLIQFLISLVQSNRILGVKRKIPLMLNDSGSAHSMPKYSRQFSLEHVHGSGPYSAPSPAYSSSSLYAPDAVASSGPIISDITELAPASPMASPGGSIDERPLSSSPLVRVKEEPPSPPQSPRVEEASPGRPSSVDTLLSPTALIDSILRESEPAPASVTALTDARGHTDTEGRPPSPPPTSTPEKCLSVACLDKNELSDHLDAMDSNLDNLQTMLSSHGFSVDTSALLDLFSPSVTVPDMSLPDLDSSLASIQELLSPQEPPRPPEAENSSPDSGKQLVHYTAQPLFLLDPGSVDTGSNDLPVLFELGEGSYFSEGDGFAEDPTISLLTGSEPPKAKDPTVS

Turning to GCTCGC, the binding signal in the test with FEV is 1.42 fold enrichment (6-mer frequency, TF over GST control); with ETV5, 1.32 fold enrichment (6-mer frequency, TF over GST control); with HSF1, 1.25 fold enrichment (6-mer frequency, TF over GST control); in the test with SPIC, 1.44 fold enrichment (6-mer frequency, TF over GST control); with ELF4 it was 1.28 fold enrichment (6-mer frequency, TF over GST control); with ELK4 it was 1.52 fold enrichment (6-mer frequency, TF over GST control). The binding signal in the test with ETV2 is 1.17 fold enrichment (6-mer frequency, TF over GST control); in the test with ELF3, 1.51 fold enrichment (6-mer frequency, TF over GST control); with CRX it was 1.12 fold enrichment (6-mer frequency, TF over GST control); in the test with ETV1, 1.37 fold enrichment (6-mer frequency, TF over GST control); with ERF, 1.36 fold enrichment (6-mer frequency, TF over GST control); with ETV3L it was 1.35 fold enrichment (6-mer frequency, TF over GST control). Moreover, the binding signal is 1.45 fold enrichment (6-mer frequency, TF over GST control) in the test with ETS2; 1.29 fold enrichment (6-mer frequency, TF over GST control) with SPDEF; 1.21 fold enrichment (6-mer frequency, TF over GST control) in the test with ETV7; 1.31 fold enrichment (6-mer frequency, TF over GST control) in the test with ELF5; 1.35 fold enrichment (6-mer frequency, TF over GST control) with ETV3; 1.35 fold enrichment (6-mer frequency, TF over GST control) in the test with ETV6.
